# Screening data (PubChem BioAssay)
# DT40 TDP1 no CPT = qHTS for Inhibitors of human tyrosyl-DNA phosphodiesterase 1 (TDP1): qHTS in cells in absence of CPT | Potency, µM (highest dose often 46.2 µM), without a hit: at the top dose activity change, negative = growth inhibition, usual class: inhibitors | DT40 Tdp1-/- hTDP1 cells, no CPT, ATP luminescence, 48 h | AID 686978, 2013 | 420,000 tested, 15% active; note: potency is the fitted concentration of half-maximal effect; % is set by controls: 0 for no effect and ±100 for the full control effect; nearly all actives have a fitted effect of over 55% in size
#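 Readout: luminescence from CellTiter-Glo after 30 min in the dark at RT. Cells: DT40 Tdp1-/- with stable hTDP1, 400/well. Exposure: compounds alone, ≥48 hr, 37 °C.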
# TDP1 block = qHTS Assay for Inhibitors of Tyrosyl-DNA Phosphodiesterase (TDP1); Tyrosyl-DNA phosphodiesterase 1 (Homo sapiens), Q9NUW8; recombinant TDP1, AlphaScreen DNA substrate cleavage; Potency, µM (top dose mostly 130 µM), inactives show at the top dose activity change, negative = inhibition, hits mostly inhibitors; 350,000 tested, 0.28% active; note: potency is the fitted concentration of half-maximal effect; % is set by controls: 0 for no effect and ±100 for the full control effect; nearly all actives have a fitted effect of over 40% in size
# Target sequence (Q9NUW8 whole entry, looked up): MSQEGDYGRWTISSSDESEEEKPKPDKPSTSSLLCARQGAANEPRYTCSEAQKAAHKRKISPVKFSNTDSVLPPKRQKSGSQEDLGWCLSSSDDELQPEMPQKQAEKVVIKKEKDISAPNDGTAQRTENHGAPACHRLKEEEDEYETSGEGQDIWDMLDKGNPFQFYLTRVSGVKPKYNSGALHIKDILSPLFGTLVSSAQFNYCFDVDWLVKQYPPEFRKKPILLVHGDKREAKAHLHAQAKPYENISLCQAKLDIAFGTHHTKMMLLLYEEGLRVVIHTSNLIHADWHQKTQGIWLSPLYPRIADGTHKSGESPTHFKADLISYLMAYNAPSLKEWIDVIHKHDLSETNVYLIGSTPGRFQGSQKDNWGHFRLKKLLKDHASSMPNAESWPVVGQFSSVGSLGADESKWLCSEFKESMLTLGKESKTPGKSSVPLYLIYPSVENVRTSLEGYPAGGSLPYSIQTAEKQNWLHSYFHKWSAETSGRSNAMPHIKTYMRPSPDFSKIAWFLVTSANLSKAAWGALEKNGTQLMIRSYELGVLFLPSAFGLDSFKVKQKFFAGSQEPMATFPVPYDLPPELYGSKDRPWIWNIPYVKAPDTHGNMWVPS
#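 Compounds were preincubated with Tdp1 (1 nM final) for 15 min at room temperature before substrate (15 nM final) started a 5 min reaction; beads (10 ug/ml final) were then added for 10 min before AlphaScreen detection.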
# TDP1 cell CPT = qHTS for Inhibitors of human tyrosyl-DNA phosphodiesterase 1 (TDP1): qHTS in cells in presence of CPT | chicken DT40 Tdp1-/-;hTDP1 cells + 20 nM CPT, ATP luminescence, 48 h | Potency, µM (highest dose often 46.2 µM), inactives show top-dose activity change, negative = growth inhibition, actives largely listed as inhibitors | 420,000 tested, 12% active | AID 686979, 2013; note: potency is the fitted concentration of half-maximal effect; % is set by controls: 0 for no effect and ±100 for the full control effect; nearly all actives have a fitted effect of over 55% in size
#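 Chicken DT40 Tdp1-/- cells complemented with human TDP1, 400 cells/well, exposed to compounds plus 20 nM camptothecin for at least 48 h at 37 C; viability read as ATP content by CellTiter-Glo luminescence.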
# IL-1B inflam inh = qHTS for Inhibitors of Inflammasome Signaling: IL-1-beta AlphaLISA Primary Screen | THP-1 LPS/ATP IL-1B secretion, AlphaLISA, 16 h; stronger effect = lower value | AID 743279, 2014 | 360,000 tested, 4.7% active | activity change, % at 57.5 µM; in the data active = activity change below about -50%; inconclusive = mostly about -30% to -49%; note: % is set by controls: 0 for no effect and ±100 for the full control effect
#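 Secreted IL-1B measured by AlphaLISA bead assay after 16 h compound exposure of THP-1 cells; compounds (final up to 57.5 uM) added 1 h before LPS (250 ng/mL) and ATP (1.25 mM) stimulation; lower signal means less secretion.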
# HepG2 tox = qHTS for Inhibitors of TGF-b: Cytotox Counterscreen. AID 588856, 2011. 410,000 tested, 0.76% active. HepG2 CAGA-GFP viability, ATP luminescence, 18 h. Potency, µM (top dose mostly 46.1 µM), for inactives: at the highest dose activity change, negative = cytotoxicity, actives largely listed as cytotoxic; note: potency is the fitted concentration of half-maximal effect
#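 CellTiter-Glo luminescence gave cytotoxicity after 18 hours at 37 degrees C. The cells were HepG2 CAGA-GFP in 1% FBS DMEM, stimulated with 500 pg/mL TGF-beta after compound addition. %Activity was normalised to no-cell wells (complete cell-killing) and DMSO (no toxicity), and curves were fitted and classified.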
# TGFb SMAD3 inh = qHTS for Inhibitors of TGF-b; HepG2 CAGA-GFP TGF-b/SMAD3 reporter, GFP fluorescence, 18 h; TGF-beta stimulated, 500 pg/mL final; Potency, µM (series often up to 46.1 µM), for inactives: at the top dose activity, negative = inhibition, usual class: inhibitors; 410,000 tested, 1.2% active; note: potency is the fitted concentration of half-maximal effect; % is set by controls: 0 for no effect and ±100 for the full control effect; nearly all actives have a fitted effect of over 65% in size
#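 TGF-beta reporter screen: HEPG2 CAGA-GFP, 1% FBS, 500 pg/mL TGF-beta final, 18 h; per-cell GFP summed per well; curves fitted and categorized by class.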
# * = called active by the depositor; u = inconclusive; x = no result shown; [ ] = another dose, or the depositor's remark. A selection: hits, their analogues and other compounds. The true share with any hit is near 18%. Unless noted, calls come from the whole dose curve; as a rule, active = well fitted curve in the direction sought with a large enough effect; inconclusive = small, poorly fitted or top-dose-only effect, or another doubt; inactive = no such curve, though single readings can be large; an effect the other way counts as inactive or inconclusive.
SMILES,DT40 TDP1 no CPT,TDP1 block,TDP1 cell CPT,IL-1B inflam inh,HepG2 tox,TGFb SMAD3 inh
CCOCCc1nn2c(=O)cc(COC(=O)c3cccc(C)c3)nc2s1,u,x,u,x,-17%,2%
COc1ccc(-c2nc(SCC(=O)N3CCC(C)CC3)n[nH]2)cc1,-19%,3%,u,x,-14%,-11%
O=C(CN1CCC(n2nnc3cc(F)ccc32)CC1)N1CCc2ccccc2C1,15µM*,5%,u,-62*,-34%,-26%
COc1ccc(C(=O)/C=C/c2ccc(OC)c(COc3ccccc3F)c2)cc1,u,1%,26µM*,-90*,-5%,2%
COc1ccc(C(=O)N2CCC3(CC2)CN(c2ccccn2)C3)cc1,u,x,-10%,x,x,x
Cc1ccccc1OCCC(=O)OCC(=O)NCCc1ccccc1,-18%,-7%,-6%,0,-32%,-9%
COCC(=O)Nc1cc(C(=O)N2CCCC(C(N)=O)C2)cc2nc(-c3ccccc3)n(C)c12 (centres undefined),-11%,x,1%,x,x,x
CCn1c(=O)cc(SCC(=O)NCCc2cc(OC)ccc2OC)c2ccccc21,21µM*,3%,21µM*,x,-1%,-33%
Cc1ccc(CNC(=O)[C@H]2C[C@@H]2[C@H](NP(=O)(c2ccccc2)c2ccccc2)c2ccccc2)o1,21µM*,7%,u,13,0%,-2%
Cc1ccc(NC(=O)c2cccc3c2C(=O)N(C2CCCCC2)C3)c(Cl)c1,-29%,3%,18µM*,x,-4%,-4%
COc1cc(F)ccc1-c1cc(C(=O)NCc2cc(C(F)(F)F)cc(C(F)(F)F)c2)[nH]n1,-16%,x,u,24,-42%,-13%
CC(C)Oc1ccc(F)cc1-c1cc(C(=O)NCc2cccs2)[nH]n1,u,x,u,u,-1%,0%
CC1(C)C(=O)OC(C(=O)c2ccccc2)C2(CCCCC2)C1=O (centres undefined),0%,-4%,2%,25,1%,-7%
O=C1C(=O)N(C2CCN(C(=O)c3ccc(Cl)cc3)CC2)CCN1Cc1ccc(F)cc1,u,0%,-30%,x,11%,-15%
CC(=O)Nc1ccc(C(=O)N2CCCCC2c2cc(C(=O)Nc3ccccc3)no2)cc1 (centres undefined),-16%,x,-27%,-1,2%,10%
CN(C)c1ccc(CNc2nc3cc(-c4ccc(F)cc4)sc3c(=O)n2C)cc1,u,x,u,10,-21%,-4%
CC1CCc2noc(NC(=O)c3ccccc3[N+](=O)[O-])c2C1 (centres undefined),u,12%,u,x,-15%,u
Oc1ccc(Nc2nc(-c3ccccc3)nc3ccccc23)cc1,u,x,u,-94*,-9%,-10%
CCN1CCN(C(=O)c2ccccc2N(Cc2ccccc2)S(C)(=O)=O)CC1,1%,0%,-9%,19,3%,-5%
Cc1ccc(N2CCN(c3c(CN4CCCC4)c(=O)oc4ccccc34)CC2)c(C)c1,u,-4%[12.3 µM],16µM*,x,-12%,-2%
Cn1ncc2c(O/N=C(\N)c3ccc(C(F)(F)F)cc3)ncnc21,5.2µM*,4%,6.5µM*,-70*,-111%,u
CCC(C(=O)NC1CCCC1)n1c(-c2ccnc3ccccc23)nc2ccccc21 (centres undefined),u,x,u,-59*,x,x
COc1ccccc1NC(=O)Cc1nnc(SCC(=O)NC2CCCC2)n1C,3%,x,-2%,20,12%,0%
Cc1cccc(C)c1NC(=O)c1cnn(-c2ccccc2)c1C,-12%,3%,-18%,-62*,22%,-17%
Nc1ccc(Oc2ccc3nc(-c4ccccc4)c(-c4ccccc4)nc3c2)cc1,21µM*,7%,u,-58*,-18%,1%
SMILES,DT40 TDP1 no CPT,TDP1 block,TDP1 cell CPT,IL-1B inflam inh,HepG2 tox,TGFb SMAD3 inh
COc1ccc(C2Nc3ccccc3C(=O)N2Cc2ccccc2)cc1Oc1ccc(NC(C)=O)cc1 (centres undefined),x,0%,x,x,x,x
COC(=O)c1[nH]c2cc(OC)c(OC)cc2c1/C=N/Nc1ccccc1,18µM*,x,u,-13,-22%,-16%
CCN1C(=O)[C@@H]2[C@H](C1=O)[C@@H]1C[C@H]3C(=O)N(CC)C(=O)[C@H]3[C@@H]3C1=C(C(=O)N1C(=O)OC(=NCC4CC4)[C@]31C)[C@@H]2C,3%,2%,-8%,4,-5%,2%
Cc1nc2ccc(NC(=O)C3=NN(C)C(=O)CC3)cc2s1,-12%,0%,-3%,-2,-20%,-1%
COc1cccc(C(=O)Nc2cccc(C(=O)OCc3cc(=O)n4nc(C(C)C)sc4n3)c2)c1,-16%,-4%,-11%,x,-2%,-6%
COc1ccccc1N(CC(=O)NCCSCc1ccccc1)S(=O)(=O)c1ccccc1,23µM*,x,u,-20,-32%,-8%
Cc1cccc(N(CC(=O)N/N=C/c2cc([N+](=O)[O-])ccc2Cl)S(C)(=O)=O)c1C,21µM*,4%,u,-13,-1%,u
COc1ccc2sc(-c3ccc(N(C)C)cc3)c(C#CC(C)(C)O)c2c1,8.2µM*,0%,8.2µM*,17,-27%,-24%
CCOc1ccccc1C(=O)Nc1cc(OC)ccc1OC,u,3%,-21%,28,-26%,-16%
COc1cc(NC(=O)Nc2cccc(C(C)=O)c2)cc(OC)c1OC,-12%,5%,1%,-1,-2%,-4%
O=C(Nc1nc(-c2ccc(F)c(F)c2)cs1)c1ccc(OCC2CCCO2)cc1 (centres undefined),u,5%,u,25,-48%,u
O=C(Cn1cnc2c(cnn2-c2ccc(F)cc2)c1=O)NCc1ccco1,5.8µM*,2%,2.9µM*,39,8%,11%
COc1cc2c(cc1OC)C(COc1ccc([N+](=O)[O-])cc1)N(C(C)=O)CC2 (centres undefined),18µM*,x,23µM*,-4,-35%,u
COc1ccccc1NC(=O)CSc1nnc(C2CCCCC2)n1C,-31%,-2%,2%,-4,4%,7%
CCN1C(=O)N[C@H](c2ccc(Br)cc2)C(C(C)=O)=C1C,16µM*,4%,21µM*,36,-15%,-3%
